Compound activity: PubChem, Sanford-Burnham Center for Chemical Genomics
Many of the other results were omitted from the sample, so hits are more common in it than they were.
VHR inh color – inhibitors of human VHR1 phosphatase (DUSP3) | inhibition, % at 20 µM | P51452 | 50,000 compounds, 0.7% hits | recombinant VHR phosphatase, colorimetric substrate read-out; in the data active means inhibition above about 60%
Target sequence (P51452 whole entry, looked up): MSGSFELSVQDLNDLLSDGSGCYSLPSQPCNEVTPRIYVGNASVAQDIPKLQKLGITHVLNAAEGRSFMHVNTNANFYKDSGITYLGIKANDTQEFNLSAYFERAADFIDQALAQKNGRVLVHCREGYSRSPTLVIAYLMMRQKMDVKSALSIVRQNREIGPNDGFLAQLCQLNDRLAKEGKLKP
Large screens that a line does not name were inactive.

CN(C)CCCN1C(=O)C2CC3=C(CC2C1=O)C(C)(C)CCC3 (centres undefined)	none
O=C(O)C(Cc1ccccc1)N1C(=O)/C(=C/c2cccc3ccccc23)SC1=S (centres undefined)	none
COc1cccc(OC)c1C(=O)NCc1ccccc1Cl	none
COC(=O)c1ccc(NC(=O)C2(C)CC3c4ccccc4C2c2ccccc23)cc1 (centres undefined)	none
CCOc1cc(/C=C2/SC(=O)NC2=O)ccc1OCc1ccc(Cl)cc1	none
O=C1C(Cl)=CC(=NS(=O)(=O)c2ccccc2)C=C1Br	VHR inh color 71.8
CC1(C)CC(=O)C(C2COC3=C2C(=O)CC(C)(C)C3)C(=O)C1 (centres undefined)	none
O=C1NC(=S)N/C1=C/c1ccc(-c2cc(C(=O)O)ccc2Cl)o1	none
C=CCN1C(=O)/C(=C/c2ccccc2Cl)C(=O)NC1=S	none
O=[N+]([O-])c1cccc(/C=N/Nc2cc(N3CCOCC3)nc(N3CCOCC3)n2)c1	none
Cc1ccc(-n2cc(C=C3C(=O)NC(=O)NC3=O)cn2)cc1C	VHR inh color 105
O=C1C(Cl)=C(N2CCCCC2)C(=O)C(Cl)=C1/C=C/N1CCCCC1	none
O=C(c1ccccc1)N1N=C2CCCCCC2C1(O)C(F)(F)F (centres undefined)	none
COc1ccccc1NC(=O)c1c(NC(=O)C(C)(C)C)sc2c1CCCC2	none
Fc1ccc(OCCOc2ncnc3ccccc23)cc1	none
COc1ccc(S(=O)(=O)N2CCN(Cc3ccc(Br)cc3)CC2)cc1	none
COc1cccc2c1NC(c1ccccc1Cl)C1CC=CC21 (centres undefined)	none
O=C1NC(=S)N(c2ccc(F)cc2)C(=O)/C1=C/c1ccc(-c2cccc(C(=O)O)c2)o1	VHR inh color 86.4
O=C1NC(=O)/C(=C\c2ccc(-c3cccc([N+](=O)[O-])c3)o2)S1	none
O=C(O)C(Cc1ccccc1)N1C(=O)/C(=C/c2ccc(Cl)cc2Cl)SC1=S (centres undefined)	VHR inh color 83
O=c1[nH]c(=S)n(-c2ccccc2F)c(O)c1C=C1C=CC=N1	none
O=C(COc1ccc(Cl)cc1Cl)Oc1ccccc1	VHR inh color 84.5
Cc1cc(/C=C2/SC(=O)NC2=O)c(C)n1-c1cccc(Cl)c1	none
CCOc1ccc(N2C(=O)NC(=O)/C(=C\c3ccc(C)o3)C2=O)cc1	none
O=C1CC(c2ccccc2)CN1C(=O)C12CC3CC(CC(C3)C1)C2 (centres undefined)	none
COc1ccc(S(=O)(=O)N2CCN(C(=O)c3cccc(F)c3)CC2)cc1	none
O=C(COc1ccc(Cl)cc1Cl)NCc1ccncc1	none
Cc1ccc(OCC(=O)Nc2nc(-c3ccccc3)cs2)cc1C	VHR inh color 93
Cc1ccc(C(=O)Nc2ccc(I)cc2)o1	none
C=CCn1c(/C=C/c2ccccc2)nc2ccccc21	none
O=C(O)CCCCC(=O)NC1=NCCS1	none
O=[N+]([O-])c1ccccc1/C=N/N/C(=N/c1ccccn1)c1ccccn1	none
O=C1c2ccccc2C(=O)N1CC(=O)N(Cc1ccccc1)c1cccc([N+](=O)[O-])c1	none
COc1cc(/C=c2/sc3nc4c(Br)c(C)c(C)cc4n3c2=O)ccc1OCC(=O)O	none
OCc1nc2ccccc2n1Cc1ccccc1F	VHR inh color 115.7
Cc1ccc(N(CC(=O)Nc2cc(Cl)cc(Cl)c2)S(C)(=O)=O)cc1Cl	none
O=C1/C(=C/c2cccs2)SC(=S)N1Nc1ccccc1	none
Cc1cc(C=O)c(C)n1-c1ccc([N+](=O)[O-])cc1	none
CC(Nc1ccc(Br)cc1)C(=O)N/N=C/c1ccc(O)cc1O (centres undefined)	none
O=C(/C=C/c1ccco1)Nc1ccc(O)c(-c2nc3ccccc3o2)c1	none
COc1cc(/C=N/n2cnnc2)cc(I)c1OCCOc1ccc(C(C)(C)C)cc1	none
COc1ccc(N2C(=O)NC(=O)/C(=C/c3ccc(-c4ccc([N+](=O)[O-])cc4C)o3)C2=O)cc1	none
CCOc1ccc(N2Cc3ccccc3C2)cc1	none
Cc1ccc(N2NC(=O)/C(=C/c3cc([N+](=O)[O-])ccc3Cl)C2=O)cc1C	VHR inh color 64.5
COc1cccc(/C=C2/C(=O)NC(=O)N(C)C2=O)c1O	none
CN(C)S(=O)(=O)c1ccc(C(=O)Nc2ccc(Cl)cc2C(=O)c2ccccc2)cc1	none
CCOc1ccc(C(=O)Nc2cccc(-c3nc4cc(C)c(C)cc4o3)c2)cc1	none
O=C(Nc1ccccc1)Nc1nccs1	none
Cc1cc(/C=C2\C(=O)NC(=S)N(c3cccc(Br)c3)C2=O)c(C)n1C	none
COCC(C)NCc1ccc2c(c1)OCO2 (centres undefined)	none
COc1cccc(NC2=NC3(CCCC3)N=C(N)N2)c1	none
O=C(O)c1cc(-c2ccc(/C=N/Nc3ccc([N+](=O)[O-])cn3)o2)ccc1Cl	none
COC(=O)c1ccc2c(c1)C1C=CCC1C(c1cccc3ccccc13)N2 (centres undefined)	none
CCOc1cc(/C=C2/C(=O)NC(=O)N(c3ccc(C)cc3)C2=O)ccc1OC	none
CC(C)c1ccc(/C=C2\SC(=S)NC2=O)cc1	none
Cc1ccn2c(-c3csc(Nc4cccc(O)c4)n3)c(C)nc2c1	VHR inh color 67
CSCCC(C(=O)O)N1C(=O)/C(=C\c2ccc(-c3ccc([N+](=O)[O-])cc3)o2)SC1=S (centres undefined)	VHR inh color 80.8
Cc1ccc(N2NC(=O)/C(=C/c3ccc(-c4ccc5c(c4)COC5=O)o3)C2=O)cc1C	VHR inh color 84.9
O=C1NC(=S)N(c2ccc(F)cc2)C(=O)/C1=C/c1cc(Cl)c(O)c(Cl)c1	VHR inh color 78.5
Cc1ccc(/C=C(\C#N)c2nc(-c3cccc(Br)c3)cs2)o1	VHR inh color 88
CCc1ccccc1NC(=O)C(C#N)=C1CCCCCC1	none
COc1ccc(NC(=O)C2=C(C)NC(=S)NC2c2ccc(Br)cc2)cc1 (centres undefined)	none
O=C(O)CSCC(NC(=S)Nc1ccccc1)C(=O)O (centres undefined)	none
CC(C)C1=NN2C(=N)/C(=C/c3ccc(-c4cccc([N+](=O)[O-])c4)o3)C(=O)N=C2S1	none
c1ccc(Nc2nc(-c3ccccc3)[n+](-c3ccccc3)s2)cc1	VHR inh color 97
CCOC(=O)c1c(-c2ccc(OC)c(OC)c2)csc1N	VHR inh color 98.5
COC(=O)c1c(NC(=O)c2sc3cc(C)ccc3c2Cl)sc(C)c1C	none
CN1C2C=C(N(CCc3c[nH]c4ccccc34)C(=O)c3cc(Cl)cc(Cl)c3)CC1CC2 (centres undefined)	none
O=C1C(=Cc2ccc(I)o2)C(=O)c2ccccc21	none
COc1ccc(-n2cnc3cc(NC(C)=O)ccc32)cc1	VHR inh color 97
COc1cc(C(=O)NN2C(=O)/C(=C/c3ccc(N(C)C)cc3)SC2=S)ccc1O	none
O=C1NC(=S)N(c2ccc(Cl)cc2)C(=O)/C1=C\c1ccc(-c2cccc(C(=O)O)c2)o1	none
CCOc1cccc(/C=N/NC(=O)COc2ccccc2[N+](=O)[O-])c1O	none
Cc1cc(/C=N/NC(=O)CC#N)c(C)n1-c1ccc(F)cc1	none
O=[N+]([O-])c1ccccc1OCCOc1ncnc2ccccc12	none
Cc1ccc(-n2c(O)c(/C=C3\C=Nc4ccccc43)c(=O)[nH]c2=S)cc1	VHR inh color 64.4
CCOC(=O)c1c(NC(=O)c2cccc(OC)c2)sc(C(=O)Nc2ccccc2OC)c1C	none
COc1ccc(NC(=O)COc2ccc3ccccc3c2)cc1OC	none
Cc1ccc(-c2ccccc2)n1-c1ccc(C(=O)O)cc1	none
CCN(CC)c1ccc(NC(=O)c2ccc(-c3cccc(Cl)c3)o2)cc1	none
CC(=O)Nc1ccc(/C=C(/C#N)C(=O)N/N=C/c2ccc(NC(C)=O)cc2)cc1	none
COc1ccccc1N1COc2ccc3ccccc3c2C1	none
